High-throughput results from PubChem BioAssay.
IDE act: activators of human insulin-degrading enzyme in cells | 0.073% of 340,000 active | activation, % at 5.96 µM | AID 493087 | HEK cells, FAbeta-B cleavage, fluorescence polarization; 0% vehicle, 100% cell-free pure enzyme wells | P14735;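 active = activation above the mean of all tested compounds plus 3 SD, set per screening campaign, cut at about 17% in these data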
Target sequence (P14735 whole entry, looked up): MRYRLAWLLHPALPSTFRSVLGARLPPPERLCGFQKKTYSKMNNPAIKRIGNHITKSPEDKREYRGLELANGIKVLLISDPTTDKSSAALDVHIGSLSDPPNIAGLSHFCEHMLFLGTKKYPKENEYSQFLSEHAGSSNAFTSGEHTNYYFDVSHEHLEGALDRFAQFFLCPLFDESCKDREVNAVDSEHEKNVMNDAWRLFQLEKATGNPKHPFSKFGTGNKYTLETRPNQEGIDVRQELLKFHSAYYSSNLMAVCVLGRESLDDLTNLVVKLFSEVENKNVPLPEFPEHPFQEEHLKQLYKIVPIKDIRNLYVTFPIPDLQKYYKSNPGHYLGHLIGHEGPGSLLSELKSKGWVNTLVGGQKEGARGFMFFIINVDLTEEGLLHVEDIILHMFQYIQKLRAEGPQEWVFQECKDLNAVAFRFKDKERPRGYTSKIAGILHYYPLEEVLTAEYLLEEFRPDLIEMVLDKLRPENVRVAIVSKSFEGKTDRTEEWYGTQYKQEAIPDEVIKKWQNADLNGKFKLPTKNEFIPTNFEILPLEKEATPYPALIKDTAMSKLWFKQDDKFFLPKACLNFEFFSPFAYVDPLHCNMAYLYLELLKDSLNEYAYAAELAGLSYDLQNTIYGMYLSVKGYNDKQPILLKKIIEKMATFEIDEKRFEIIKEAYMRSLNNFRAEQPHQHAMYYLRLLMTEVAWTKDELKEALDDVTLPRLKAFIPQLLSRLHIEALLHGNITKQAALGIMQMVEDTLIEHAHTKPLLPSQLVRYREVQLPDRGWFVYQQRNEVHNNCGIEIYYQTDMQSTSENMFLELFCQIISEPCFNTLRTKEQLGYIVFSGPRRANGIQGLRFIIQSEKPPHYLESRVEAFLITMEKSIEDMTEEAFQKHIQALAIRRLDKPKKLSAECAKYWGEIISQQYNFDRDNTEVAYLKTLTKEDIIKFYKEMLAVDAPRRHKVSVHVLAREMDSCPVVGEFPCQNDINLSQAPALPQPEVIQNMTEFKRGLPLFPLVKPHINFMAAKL
TPT1 inh: blocks Candida albicans tRNA 2'-phosphotransferase | recombinant caTPT1, FP RNA substrate dephosphorylation | inhibition, % at 5 µM | 0.81% of 300,000 active | AID 1962;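 active = inhibition above the mean of all tested compounds plus 3 SD, set per screening campaign, cut at about 24% in these data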;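 also: plate controls were DMSO alone for no effect and ferristatin control at 100 nM for full effect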
CRFR2-BP antag: CRF-BP/CRF-R2 complex antagonism. HEK293 CRF-R2/CRF-BP, CRF-induced calcium fluorescence. inhibition, % at 11.8 µM. 0.59% of 350,000 active;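 active = inhibition of the ligand-induced calcium signal above about 50% at the single tested concentration, limit read from the data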
Myeloid diff MLP: myeloid differentiation induction; calls only at 10 µM; ER-HoxA9 myeloid progenitors, lysozyme-GFP differentiation, flow cytometry; 1% of 360,000 active;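 active = normalized GFP-positive differentiation at or above the plate's own cutoff, the solvent-only control mean plus 3 SD; inconclusive = no clear call, values can overlap the other calls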;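 also: cells exposed to compound for four days before flow analysis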
CRFR2-BP ag: agonists of human CRF-binding protein/CRF-R2 receptor complex; HEK293 CRF-R2/CRF-BP, calcium dye fluorescence (FLIPR); percent of saturating CRF peptide response; AID 588473; 0.46% of 350,000 active; activation, % at 13.2 µM;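 active = activation of at least 50%, plus an integration ratio under a set limit after plate pattern correction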;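 also: plate controls were neutral control wells without compound for no effect and CRF at EC100 for full effect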
IDE cell inh: inhibitors of human insulin-degrading enzyme in cells; AID 434962; inhibition, % at 5.59 µM; HEK cells, FAbetaB cleavage, fluorescence polarization; P14735; 0.41% of 320,000 active;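 active = percent inhibition above the average of all tested compounds plus 3 SD, set per screening campaign, cut at about 16% in these data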;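 also: IDE supplied by intact live HEK cells; FP after avidin binding of uncleaved biotin substrate so inhibition keeps polarization high; 0% = DMSO wells and 100% = 60 µM reference IDE inhibitor Ii1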
Numbers without * were called inactive; i = inactive; ? = inconclusive; nt = no result shown; + = active, no number. This is a sample that favours compounds with a hit; in the whole collection about 2.6% have one here.

SMILES | IDE act | TPT1 inh | CRFR2-BP antag | Myeloid diff MLP | CRFR2-BP ag | IDE cell inh
OC(CN1C2=NCCN2c2ccccc21)c1ccc2c(c1)OCO2 (centres undefined) | 3 | -2 | 52* | i | 3 | 1
C=CCc1cccc2cc(C(=O)NC(C)(C)C)c(=O)oc12 | 7 | 5 | 1 | i | 1 | 0
CC(Oc1cccc(Cl)c1)C(=O)Nc1ccc(S(=O)(=O)N(C)C2CCN(C)CC2)cc1 (centres undefined) | 8 | nt | -2 | + | 33 | 0
CC(=O)Nc1cc2c(cc1C(=O)c1ccccc1)OCCO2 | 18* | 3 | 5 | i | -1 | -3
Cn1c(CNC2CCCCC2)c(C#N)c2ccccc21 | 0 | -1 | -44 | i | 0 | 4
CC1CCN(C(=O)C2CCN(S(=O)(=O)c3cccs3)CC2)CC1 | 2 | 1 | 106* | i | 0 | 1
Cc1ccc(NC(=O)c2ccccc2NS(=O)(=O)c2ccc(Cl)s2)cc1S(=O)(=O)N1CCOCC1 | -4 | 3 | 87* | i | 43 | 4
COc1ccc2oc(C(=O)NCCC(C)C)c(C)c2c1 | 7 | 0 | 79* | i | 1 | 8
COc1ccc(NC(=O)CN(C)C(=O)C2=COCCO2)cc1 | 2 | 2 | 107* | i | 2 | -3
Cc1noc(C)c1S(=O)(=O)Nc1ccc(C#N)cc1 | 4 | 1 | -7 | i | 6 | 2
CCCN(C(=O)CSCC(=O)Nc1cccc(C)c1)c1c(N)n(Cc2ccccc2)c(=O)[nH]c1=O | 1 | 1 | 6 | i | -1 | 1
Cc1nn(C)c(C)c1CCC(=O)O | 1 | -1 | 13 | i | 1 | 0
NC(=O)c1c(NC(=O)c2cccnc2)sc2c1CCCCC2 | 0 | -2 | -1 | i | 0 | -2
O=C(COC(=O)c1c[nH]c(=O)[nH]c1=O)Nc1ccccc1F | -1 | 1 | 4 | i | 0 | 8
CN1/C(=C\C=O)C(C)(C)c2ccccc21 | 2 | 0 | -7 | i | 0 | 4
Cc1cccc(C)c1-n1cccc1/C=C1/C(=N)N2C(=NC1=O)SN=C2S(C)(=O)=O | -1 | 1 | 59* | i | -1 | 6
Cc1sc2nc(SCC(=O)c3cccs3)n(Cc3ccco3)c(=O)c2c1C | -2 | -3 | 21 | + | -1 | 4
O=C(O)c1ccc(Nc2nc(-c3cc4ccccc4oc3=O)cs2)cc1O | nt | nt | -44 | i | 61* | nt
COCc1cc(C)nc(SCc2ccc(Br)cc2)c1C#N | 2 | 0 | 6 | i | 0 | 3
COC(=O)C1=NN(C(=O)c2cccc(Br)c2)C(O)(c2ccc(Cl)cc2)C1 (centres undefined) | -1 | 22 | -30 | i | 99* | -2
CC(=O)c1cccc(-c2ccnc3c2CC(C(=O)Nc2cccc(C(F)(F)F)c2)O3)c1 (centres undefined) | nt | nt | nt | i | nt | nt
O=C(COC(=O)c1ccccc1O)Nc1cccnc1Cl | 5 | -1 | -7 | i | -3 | 1
O=C(COc1ccc(/C=N/NC(=O)c2ccccc2)cc1)Nc1ccc([N+](=O)[O-])cc1 | 4 | 2 | -6 | i | 0 | -2
Cc1cc(C)cc(Nc2ccc(C(=O)O)cc2[N+](=O)[O-])c1 | 1 | 0 | 7 | i | -1 | -1
CC1(C(=O)NCc2ccccc2Br)CCN1Cc1ccc2ccccc2c1 (centres undefined) | nt | nt | nt | i | nt | nt
SMILES | IDE act | TPT1 inh | CRFR2-BP antag | Myeloid diff MLP | CRFR2-BP ag | IDE cell inh
CSCCC(NC(=O)c1ccco1)C(=O)N1CC=C(c2ccccc2)CC1 (centres undefined) | -3 | -1 | -81 | i | 53* | -3
COc1ccc(NC(=O)Nn2cnnc2)cc1OC | 4 | 1 | -21 | i | 1 | -6
COCCn1c(SCc2nnc(-c3ccccc3)o2)nc2sc3c(c2c1=O)CCC3 | -9 | nt | 55* | i | 1 | nt
CN1C(=O)c2cccc3c(Br)ccc(c23)C1=O | nt | -5 | -17 | i | 0 | -1
O=C(Nc1nc2ccccc2s1)C1c2ccccc2Oc2ccccc21 | 0 | 1 | -61 | + | -3 | 4
c1ccc2c(C[C@@H]3CNCCN3CC3CCCCC3)cccc2c1 | 4 | -4 | -18 | + | -1 | 2
Cc1nc2cc(Cl)ccc2c(=O)n1Cc1ccncc1 | 5 | -1 | 9 | i | 0 | 4
Cc1cc(C(=O)N2CCN(c3cc(Cl)ccc3C)CC2)on1 | -5 | 2 | 6 | i | -6 | 0
CC(=O)Nc1sc2c(c1C(N)=O)CCCC2 | 2 | -4 | -9 | i | -1 | 4
O=C(CNC(=O)C1COc2ccccc2O1)N/N=C\c1ccc(Br)cc1 (centres undefined) | 3 | 2 | -5 | i | -2 | 3
Cc1cccc(C(C)C)c1NC(=O)COC(=O)CCC(=O)N(CC(C)C)c1c(N)n(CC(C)C)c(=O)[nH]c1=O | nt | nt | -5 | i | -2 | nt
CC(C)CCNC(=O)CN(C(=O)Cn1nnc(-c2ccccc2F)n1)c1cccc2c1CCCC2 | -2 | 0 | -17 | i | 28 | 2
Cn1nc(-c2ccccc2)c(CSc2ccccc2Cl)c1Cl | 7 | -7 | 0 | + | 5 | -3
CCOc1cc(NC(=S)NCC2CCCO2)c(OCC)cc1NC(=O)c1ccccc1C (centres undefined) | -3 | -3 | 1 | + | -3 | 5
O=C(Nc1cc(Cl)cc(Cl)c1)c1coc(=O)c(Br)c1 | 3 | 0 | 71* | i | 44 | -3
CC(C)CCC(O)(CCC(C)C)C(=O)NNc1ccccc1 | 4 | 0 | 10 | + | -2 | 1
COc1ccc(/C=C2\CCC(C3CCCC3)C2=O)cc1OC (centres undefined) | 2 | 2 | 53* | i | 1 | 3
COc1ccc2c(c1)CO[C@@]21O[C@H](CCO)C[C@H](O)[C@H]1O | nt | nt | nt | i | nt | nt
Cc1ccccc1S(=O)(=O)N(C)C[C@H]1OCc2cnnn2CCCC(=O)N([C@H](C)CO)C[C@H]1C | nt | nt | 4 | + | 1 | nt
COC(=O)C1=C(NC(=O)c2cccc(OC)c2)CCS1 | -6 | -3 | 67* | i | -4 | 8
CCN(CC)S(=O)(=O)c1ccc(NC2c3ccccc3C(=O)N2CCN2CCOCC2)cc1 (centres undefined) | 2 | 0 | 9 | + | -3 | -4
O=[N+]([O-])c1ccc(-[n+]2ccc3ccccc3c2)c([N+](=O)[O-])c1 | 5 | -1 | 18 | + | -3 | -3
Cc1cc(C)cc(Nc2ncc3c(n2)CCCC3=O)c1 | 4 | 3 | -7 | i | 0 | 3
